Data as given in PubChem BioAssay AID602350 (Broad Institute, 2012).
Entries with a potency or affinity are not part of this list. The source made the active and inactive calls.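 How the source made its calls: active means absorbance falls by 30% or more versus neutral controls, with a potency fitted within twice the top valid dose; inconclusive means no clear call, values can overlap the other calls; inactive means change opposite to expected direction, plus the rest.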

The compounds below were run against Protein disulfide-isomerase (Homo sapiens) (UniProt P07237) (assay: inhibition of PDI-driven insulin aggregation – biochemical, turbidity, absorbance, cherry-picked samples, dose response (AID 602350)). Details: recombinant PDI insulin aggregation, absorbance 650 nm, 90 min; series mostly up to 19.5 µM.
Chain of Protein disulfide-isomerase (Homo sapiens) (P07237 whole entry, looked up): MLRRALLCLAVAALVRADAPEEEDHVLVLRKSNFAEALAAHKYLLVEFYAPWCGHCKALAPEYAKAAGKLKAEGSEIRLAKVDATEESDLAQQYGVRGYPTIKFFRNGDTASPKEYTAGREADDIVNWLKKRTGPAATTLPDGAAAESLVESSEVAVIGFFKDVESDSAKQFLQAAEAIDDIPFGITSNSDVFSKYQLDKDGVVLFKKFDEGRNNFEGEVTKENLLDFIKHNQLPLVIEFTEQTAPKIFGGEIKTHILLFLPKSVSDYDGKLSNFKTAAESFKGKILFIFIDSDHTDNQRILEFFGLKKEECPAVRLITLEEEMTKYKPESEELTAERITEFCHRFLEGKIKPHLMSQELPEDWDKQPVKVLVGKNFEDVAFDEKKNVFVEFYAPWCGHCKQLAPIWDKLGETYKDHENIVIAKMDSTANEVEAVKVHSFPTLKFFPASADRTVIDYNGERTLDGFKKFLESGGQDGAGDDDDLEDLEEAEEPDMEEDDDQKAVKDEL

outcome, inactive:
C[C@@H]1CN([C@@H](C)CO)C(=O)Cc2cc(NC(=O)Nc3ccccc3)ccc2O[C@@H]1CN(C)Cc1ccccc1
Cc1ccc(C2=Nc3ccccc3SC(c3cccc([N+](=O)[O-])c3)C2)cc1 (centres undefined)
CCOc1ccc(NC(=O)CCc2nnc3ccc(N4CCN(C)CC4)nn23)cc1
Cc1cc(NC(=O)COC(=O)C2CC(=O)N(c3ccccc3)C2)no1 (centres undefined)
COC(=O)c1ccc(COC(=O)CSCC(=O)Nc2ccc(C)cc2C)cc1
C=CCn1c(SCC(=O)Nc2ccc(N(C)C)cc2)nnc1-c1cccc(C)c1
Cc1c(C(=O)N2CCOCC2)sc2ncn(CC(=O)N3CCC(C)CC3)c(=O)c12
O=C(NCc1ccccc1CN1CCCC1)c1cc2ccccc2o1
CC(=O)Oc1ccc(C2OC(=O)c3ccccc3N2C(C)=O)cc1 (centres undefined)
O=S(=O)(c1cc(F)ccc1F)N1CCN(c2ncccn2)CC1
CCOC(=O)C1=C(c2ccccc2)N=c2s/c(=C\c3cccc(O)c3)c(=O)n2C1c1cccs1 (centres undefined)
Cc1noc(C)c1S(=O)(=O)Nc1ccc2c(c1)CC(=O)N([C@H](C)CO)C[C@H](C)[C@H](CN(C)S(C)(=O)=O)O2
CCCCN(C(=O)C1=CC=CN2CCS(=O)(=O)N=C12)c1ccccc1
OCCC1CN(Cc2cccn2-c2ccccn2)CCN1C1CCCCC1 (centres undefined)
O=C1NC[C@H](Cc2ccccc2)N(C[C@H]2CCCN2C[C@H](Cc2ccc(O)cc2)N2C[C@H](Cc3ccc(O)cc3)N(CC3CCCCCC3)C(=O)C2=O)C1=O
CC(=O)OC1CCC2C3CCC4=C(CC(F)C(=O)C4)C3CCC12C (centres undefined)
C[C@H](CO)N1C[C@H](C)[C@@H](CN(C)S(=O)(=O)c2ccc(F)cc2)Oc2ccc(NC(=O)Cc3ccccc3)cc2C1=O
O=C(CSc1n[nH]c(-c2ccccc2)n1)Nc1ccccc1O
Cc1ccc(C)c(N2CCN(S(=O)(=O)c3ccc4c(c3)OCCO4)CC2)c1
O=C1/C(=C\c2ccc(O)cc2)CCC1CNc1ccc(Cl)cc1 (centres undefined)
COc1ccc(OC)c2[nH]c(=O)c(CCNC(=O)C(=O)c3c(C)[nH]c4ccccc34)cc12
O=C(CCc1ccc(O)cc1)NN=Cc1cc(Br)ccc1O
S=C(NCCN1CCOCC1)Nc1ccc(Br)cc1
CCCNC(=O)Cn1c(-c2ccc(F)cc2)cc(C(=O)OCC)c1C
Cc1ccc(NC(=O)CSC(C)C(=O)OCc2cc(=O)oc3cc(O)ccc23)cc1 (centres undefined)
O=C(c1ccc(OCCN2CCCCC2)cc1)c1c(-c2ccc(O)cc2)sc2cc(O)ccc12
O=C(Nc1ccc(Br)cc1F)c1cccnc1
CC(C)N1CCCC(C)(C(=O)Nc2nc3ccccc3n2C)C1 (centres undefined)
Cc1cc(C(=O)Cn2nnc3ccccc3c2=O)c(C)n1-c1ccccc1F
CCOc1ccc2nc(NS(=O)(=O)Cc3ccccc3)sc2c1
COC(=O)c1ccc(NC(=S)NCCc2cccc(C)c2)cc1
CCOC(=O)c1ccc(NC(=O)C2(c3ccc(Cl)cc3)CCCC2)cc1
CC(=O)c1ccc(N2CCN(C(=O)c3ccc4[nH]c(C)c(C)c4c3)CC2)cc1
Cn1cc(Cl)c(C(=O)OCC(=O)Nc2ccccc2)n1
C[C@H](CO)N1C[C@H](C)[C@@H](CN(C)Cc2ccccc2)Oc2ccc(NC(=O)Nc3ccccc3)cc2CC1=O
CC(=O)c1ccc(NC(=O)c2cc(Cl)nc3ccccc23)cc1
CC1(C(=O)N2CCCCC2)CCN1C(=O)Cc1ccc(-c2ccccc2)cc1 (centres undefined)
CCOC(=O)C1(CCOc2ccccc2)CCN(Cc2ccc(C(=O)OC)cc2)CC1
Cc1ccc(-n2ncc3c(=O)[nH]c(SCC(=O)N4CCCc5ccccc54)nc32)cc1
